Compound activity from PubChem BioAssay.
NPR2 activator = GC-B (human) receptor activation; P20594; HEK293-GC-B cells, CNP EC30, cGMP TR-FRET; 0% at EC30 CNP, 100% saturating CNP; activation, % at 10 µM; hit rate 0.11% among 370,000; AID 1920062;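 active means activation at 10 µM reaching about 35% in either raw or pattern-adjusted values, limit read from the data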
Target sequence (P20594 whole entry, looked up): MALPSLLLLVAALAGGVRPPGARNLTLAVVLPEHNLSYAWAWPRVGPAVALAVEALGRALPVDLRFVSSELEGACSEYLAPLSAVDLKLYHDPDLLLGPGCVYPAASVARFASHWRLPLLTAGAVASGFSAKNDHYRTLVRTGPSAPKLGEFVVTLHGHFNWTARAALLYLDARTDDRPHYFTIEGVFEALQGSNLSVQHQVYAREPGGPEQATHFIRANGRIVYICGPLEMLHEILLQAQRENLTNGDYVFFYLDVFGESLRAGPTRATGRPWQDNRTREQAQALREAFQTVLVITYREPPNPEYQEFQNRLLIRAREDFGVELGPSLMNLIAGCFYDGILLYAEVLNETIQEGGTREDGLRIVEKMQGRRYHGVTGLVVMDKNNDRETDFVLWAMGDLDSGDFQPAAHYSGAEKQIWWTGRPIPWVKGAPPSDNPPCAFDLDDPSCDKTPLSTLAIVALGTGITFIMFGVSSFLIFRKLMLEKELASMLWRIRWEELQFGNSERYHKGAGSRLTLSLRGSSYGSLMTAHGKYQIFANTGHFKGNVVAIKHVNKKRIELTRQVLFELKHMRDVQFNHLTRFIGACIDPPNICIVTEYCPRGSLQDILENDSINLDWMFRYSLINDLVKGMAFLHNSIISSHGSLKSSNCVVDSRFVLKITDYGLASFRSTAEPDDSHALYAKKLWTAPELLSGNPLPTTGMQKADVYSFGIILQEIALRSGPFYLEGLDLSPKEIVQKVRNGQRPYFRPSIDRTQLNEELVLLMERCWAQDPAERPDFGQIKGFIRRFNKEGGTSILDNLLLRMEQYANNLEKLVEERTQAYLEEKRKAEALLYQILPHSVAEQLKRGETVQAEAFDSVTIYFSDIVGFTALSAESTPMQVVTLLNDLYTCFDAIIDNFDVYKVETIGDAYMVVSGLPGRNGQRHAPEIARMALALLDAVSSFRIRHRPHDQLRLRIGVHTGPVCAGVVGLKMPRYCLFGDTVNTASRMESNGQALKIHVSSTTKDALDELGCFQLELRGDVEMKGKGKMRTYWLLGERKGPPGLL
CaV13 FRET inh = Disruptors of the CACNA1D IQ motif to Ca2+-dependent inactivation inhibitor domain association, primary screening, Förster resonance energy transfer in intact living …; HEK cells, CFP/YFP FRET ICDI-IQ, plate reader, 10 min; percent FRET-ratio fall versus neutral wells; inhibition, % at 12.3 µM; hit rate 0.098% among 340,000; AID 743397;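 active means mean replicate inhibition of at least 30% and at least 1% of replicates passing that level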;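 further: 0% = median of the neutral control wells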
Rin1-Abl PPI inh = blocks binding of human Rin1 to Abl; TR-FRET Rin1/Abl binding, biochemical; hit rate 0.4% among 360,000; AID 588664; inhibition, % at 7.35 µM; in the data active means inhibition above about 5%, passing the limit was not always enough
GC-A act = GC-A (human) enzyme activation; P16066; HEK293 GC-A cells, cGMP TR-FRET, EC30 ANP; 0% at EC30 ANP, 100% saturating ANP; activation, % at 10 µM; hit rate 0.14% among 370,000; in the data active means activation above about 40%
Rin1 Abl conf = Rin1-Abl interaction inhibition confirmation | hit rate 49% among 1,300 | TR-FRET Rin1-Abl binding, purified proteins | AID 602124 | shares compounds with Rin1-Abl PPI inh | inhibition, % at 7.35 µM
GFP quencher = GFP fluorescence interference artifact. AID 602125. inhibition, % at 6.75 µM. inhibitors/quenchers counterscreen. hit rate 8.5% among 1,300. shares compounds with Rin1-Abl PPI inh;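 further: ABL1-eGFP fusion protein alone without its partner RIN1-SBP; 0% = protein with vehicle and 100% = wells lacking protein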
GFP quench dose = counter-screen for Rin1-Abl inhibitors: GFP quenchers, dose response; shares compounds with Rin1-Abl PPI inh; GFP fluorescence interference/quenching counterscreen; IC50, µM; 230 tested, under 10 active; AID 602182; call rule not given here;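 further: ABL1-eGFP fusion protein alone without its RIN1 binding partner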
Active calls of the source: *; . = not tested or not shown. Compounds with a hit are over-represented: about 0.67% of the library has one in this group of screens. Unless noted, no stated cut-off is given here; in the data, active means inhibition above about 6.5%; inactive means the rest.

SMILES	NPR2 activator	CaV13 FRET inh	Rin1-Abl PPI inh	GC-A act	Rin1 Abl conf	GFP quencher	others
Cc1ccc(-c2nnc(SCC(=O)NNC(=S)Nc3ccccc3)n2C2CCCCC2)cc1	-5	.	.	3	.	.
N#CC1=C(N)Oc2cc(O)ccc2C1c1ccncc1 (stereo not drawn)	0	.	-2	0	.	.
O=C(CCO)c1ccc(O)cc1	0	.	29*	3	33*	7	GFP quench dose=>67
O=C1NNC(c2ccccc2)=N/C1=C\c1ccco1	0	-3	1	-4	.	.
O=C(NC1CCCCN(Cc2cccc(Cl)c2)C1=O)c1cccc(F)c1 (stereo not drawn)	1	.	.	1	.	.
CCOc1cc(/C=C2/C(=O)ON=C2C)ccc1OCc1ccccc1F	40*	-8	2	43*	.	.
CN1CCN(Cc2oc(CO)cc(=O)c2O)CC1	0	-4	12*	1	-1	-1
COCCc1ncc(CN2CCC(C(=O)Nc3cccc(-c4cscn4)c3)CC2)cn1	4	-8	13*	0	7.2*	-1
CCC(C)c1ccc(S(=O)(=O)N2CC(=O)Nc3ccccc32)cc1 (stereo not drawn)	-5	-4	5.8*	-3	-1	1
C=CCN=c1scc(-c2ccco2)n1/N=C/c1ccc(O)c(O)c1O	4	-3	11*	2	6	7.3*
O=C(Nc1ccn(CCCNCC2CCCCC2)c(=O)n1)OCc1ccccc1	1	-5	0	0	.	.
COc1ccc(C(=O)Nc2ccc(O)cc2C(=O)O)cc1	-2	-6	11*	-1	9.8*	2
COc1ccccc1N1CCN(C(=O)CNC(=O)Cn2cnc3sc(C)c(C)c3c2=O)CC1	0	-4	6	-3	.	.
CCC(C)N1C(=O)CCC1C(=O)N1CCN(c2ccccc2F)CC1 (stereo not drawn)	2	-3	5.3*	0	-1	0
CC(=O)c1ccc(NC(=O)Nc2ccc(S(=O)(=O)N3CCCC3)cc2)cc1	0	-5	15*	-2	11*	1
N/C(=N\OC(=O)c1ccc([N+](=O)[O-])cc1)c1cccnc1	-1	-5	1	2	.	.
CNC(=O)C[C@H]1CC[C@H]2[C@@H](COc3ccc(NC(=O)Nc4ccccc4)cc3C(=O)N2C)O1	-5	.	.	6	.	.
O=C(Nc1nc2cc3c(cc2s1)OCCO3)c1cccc(N2C(=O)CCC2=O)c1	0	6	-1	6	.	.
Cc1cc(C)n(-c2cc(Cl)cc(Cl)c2)c(=O)c1C#N	-4	.	8.3*	5	-3	0
CCCCNC(=O)C[C@H]1C[C@@]2(C(=O)OC)C(=C[C@H](C(C)C)O[C@@H]2C2CC2)N(CCC2=CCCCC2)C1=O	2	.	.	-5	.	.
Cc1nc(Cl)sc1C(=O)Nc1ccc(Cl)cc1	0	-3	1	2	.	.
CCN(CC)C(=O)CC[C@@H]1CC[C@]2(CCCN(C(=O)C3CCCCC3)C2)O1	-2	.	.	2	.	.
COc1ccc(C(NC(C)=O)c2cc(Cl)c3cccnc3c2O)cc1 (stereo not drawn)	0	-5	8.2*	-1	7.0*	1
COC(=O)c1ccc(COC(=O)C2CCN(S(=O)(=O)c3ccc(C)c(C)c3)CC2)o1	-6	-6	16*	0	31*	-2	GFP quench dose=>68
COc1ccc(-c2cc(C(F)(F)F)nc(S(C)(=O)=O)n2)cc1	5	-8	1	46*	.	.
SMILES	NPR2 activator	CaV13 FRET inh	Rin1-Abl PPI inh	GC-A act	Rin1 Abl conf	GFP quencher	others
CC1=NN(c2ccccc2)C(=O)/C1=C\c1ccc(Oc2ccc([N+](=O)[O-])cc2[N+](=O)[O-])cc1	9	-4	7.4*	3	1	0
COc1ccccc1/C=C1/C(=O)N(c2ccccc2)N=C1C	-4	-3	13*	15	1	-1
O=C(c1ccco1)N1CCc2[nH]nc(-c3ccc(Cl)cc3)c2C1	-5	-6	16*	10	1	-1
C=CC[C@H](CC(=O)NCCO)C(=O)NC[C@@H](OC(=O)[C@@H](CC=C)CC(=O)OC(C)(C)C)c1ccccc1	69*	-11	1	-8	.	.
S=C(NCCN1CCCCC1)Nc1ccc(Br)cc1	0	-7	-1	-8	.	.
COc1ccc(N2CCN(Cc3oc(CO)cc(=O)c3O)CC2)cc1	-2	-4	1	-4	.	.
CCCCNS(=O)(=O)CC1NCc2cc(F)ccc21 (stereo not drawn)	-2	.	.	3	.	.
S=C(NCCN1CCCCC1)Nc1ccccc1	-2	-18	9.0*	2	0	-2
Cc1cnc(C(=O)Nc2c(-c3ccccc3)[nH][nH]c2=O)cn1	-2	-7	.	-2	.	.
COc1ccc(CN2C/C(=C/C3=CCCCC3)N(C(=O)OCc3ccccc3)C2=N)c(OC)c1	1	.	.	-1	.	.
CC(=O)N1CCN(C(=O)C2CCCN(C(=O)c3ccc4c(c3)NC(=O)CS4)C2)CC1 (stereo not drawn)	-1	.	.	2	.	.
CCCCCN1CCCCC(NC(=O)c2cccc(F)c2)C1=O (stereo not drawn)	2	.	.	-2	.	.
CSC1=NSC2=NC(=O)/C(=C/c3coc4ccc(O)cc4c3=O)C(=N)N12	3	126*	-4	-2	.	.
CN(/N=C/c1ccccc1Cl)c1ncc(Cl)cc1C(F)(F)F	-2	-4	0	-13	.	.
CN(CCc1ccccc1)C(=O)c1cc2ccccn2n1	-7	.	.	2	.	.
O=C(Cc1ccc(NC2=NC3CS(=O)(=O)CC3S2)cc1)NCCc1ccccc1 (stereo not drawn)	3	-6	6.5*	-3	-1	0
COC(=O)[C@@]12CCCCC3=C1N(CCC3)C(=O)[C@H]2CC(=O)N1CCC(c2ccccc2)CC1	0	.	.	1	.	.
COCC(=O)Nc1ccc2c(c1)[C@@H]1C[C@H](CC(=O)NCc3cccc(F)c3)O[C@@H](CO)[C@@H]1O2	-1	-4	50*	3	0	1
Oc1c(CN2CCCCC2)cc(Br)c2cccnc12	-2	.	11*	-3	8.0*	2
CC(=O)C(C(C)=O)C1(O)C(=O)c2ccccc2C1=O	2	-5	23*	-1	19*	0	GFP quench dose=>68
NC(=NC(=O)/C=C/c1ccccc1Br)N(CC#Cc1ccccc1)CC#Cc1ccccc1	-2	.	.	1	.	.
